Test results taken from the supplement of paper PMC8728848.
Many of the other results were omitted from the sample, so the strongest signals are more common in it than they were.

Columns and labels:
Experiment in all cases: glycan array binding signal (z-score within array); higher = stronger binding
Conditions in all cases: glycan notation: IUPAC condensed, linker removed
[1] = target: Gal3S(b1-4)[Fuc(a1-3)]Glc6S
Outline: (§1)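 The Consortium for Functional Glycomics database supplied 3228 glycan arrays, of which those lacking an available protein sequence were dropped. The binding signal, a within-array Z-score, was averaged across arrays of the same protein sequence and across linkers. Negative scores can be read as non-binding.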

Gal6S(b1-3)GlcNAc = target: Gal6S(b1-3)GlcNAc
Outline: as §1

Gal6S(b1-4)GlcNAc6S = target: Gal6S(b1-4)GlcNAc6S
Outline: as §1

GalNAc(b1-4)Gal(b1-4)Glc = target: GalNAc(b1-4)Gal(b1-4)Glc
Outline: as §1

[2] = target: GalNAc(b1-4)GlcNAc(b1-3)GalNAc(b1-4)GlcNAc
Outline: as §1

[3] = target: GlcNAc(b1-2)[GlcNAc(b1-4)]Man(a1-3)[GlcNAc(b1-4)][GlcNAc(b1-2)[GlcNAc(b1-6)]Man(a1-6)]Man(b1-4)GlcNAc(b1-4)GlcNAc
Outline: as §1

GlcNAc(b1-4)GlcNAc = target: GlcNAc(b1-4)GlcNAc
Outline: as §1

[4] = target: GlcNAc(b1-6)Gal(b1-4)GlcNAc
Outline: as §1

[5] = target: Man(a1-2)Man(a1-2)Man(a1-6)[Man(a1-3)]Man
Outline: as §1

Man(a1-2)Man(a1-3)Man = target: Man(a1-2)Man(a1-3)Man
Outline: as §1

Man(a1-6)Man = target: Man(a1-6)Man
Outline: as §1

MurNAc(b1-4)GlcNAc = target: MurNAc(b1-4)GlcNAc
Outline: as §1

[6] = target: Neu5Ac(a2-3)Gal(b1-3)GalNAc(b1-4)[Neu5Ac(a2-3)]Gal(b1-4)Glc
Outline: as §1

[7] = target: Neu5Ac(a2-3)Gal(b1-3)GlcNAc(b1-2)Man(a1-3)[Neu5Ac(a2-3)Gal(b1-3)GlcNAc(b1-2)Man(a1-6)]Man(b1-4)GlcNAc(b1-4)GlcNAc
Outline: as §1

[8] = target: Neu5Ac(a2-3)Gal(b1-3)GlcNAc(b1-3)Gal(b1-4)GlcNAc
Outline: as §1

[9] = target: Neu5Ac(a2-3)Gal(b1-3)GlcNAc(b1-6)GalNAc
Outline: as §1

[10] = target: Neu5Ac(a2-3)Gal(b1-3)[Fuc(a1-4)]GlcNAc(b1-3)Gal(b1-3)[Fuc(a1-4)]GlcNAc
Outline: as §1

[11] = target: Neu5Ac(a2-3)Gal(b1-3)[Neu5Ac(a2-6)]GlcNAc(b1-3)[Fuc(a1-3)[Gal(b1-4)]GlcNAc(b1-6)]Gal(b1-4)Glc
Outline: as §1

[12] = target: Neu5Ac(a2-3)Gal(b1-4)GlcNAc(b1-2)Man(a1-3)[Neu5Ac(a2-6)Gal(b1-4)GlcNAc(b1-2)Man(a1-6)]Man(b1-4)GlcNAc(b1-4)GlcNAc
Outline: as §1

[13] = target: Neu5Ac(a2-3)Gal(b1-4)GlcNAc(b1-2)[Neu5Ac(a2-3)Gal(b1-4)GlcNAc(b1-4)]Man(a1-3)[GlcNAc(b1-4)][Neu5Ac(a2-3)Gal(b1-4)GlcNAc(b1-2)[Neu5Ac(a2-3)Gal(b1-4)GlcNAc(b1-6)]Man(a1-6)]Man(b1-4)GlcNAc(b1-4)GlcNAc
Outline: as §1

[14] = target: Neu5Ac(a2-3)Gal(b1-4)GlcNAc(b1-3)Gal(b1-3)GlcNAc
Outline: as §1

Neu5Ac(a2-6)Gal = target: Neu5Ac(a2-6)Gal
Outline: as §1

[15] = target: Neu5Ac(a2-6)Gal(b1-3)GlcNAc(b1-3)[Gal(b1-4)GlcNAc(b1-6)]Gal(b1-4)Glc
Outline: as §1

[16] = target: Neu5Ac(a2-6)Gal(b1-4)GlcNAc(b1-2)Man(a1-3)[Man(a1-6)]Man(b1-4)GlcNAc(b1-4)GlcNAc
Outline: as §1

[17] = target: Neu5Ac(a2-6)Gal(b1-4)GlcNAc(b1-2)Man(a1-3)[Neu5Ac(a2-6)Gal(b1-4)GlcNAc(b1-2)Man(a1-6)]Man(b1-4)GlcNAc(b1-4)[Fuc(a1-6)]GlcNAc
Outline: as §1

[18] = target: Neu5Ac(a2-6)Gal(b1-4)GlcNAc(b1-2)Man(a1-6)[Gal(b1-4)GlcNAc(b1-2)Man(a1-3)]Man(b1-4)GlcNAc(b1-4)GlcNAc
Outline: as §1

[19] = target: Neu5Gc(a2-3)Gal(b1-4)[Fuc(a1-3)]GlcNAc
Outline: as §1

[20] = target: Neu5Gc(a2-8)Neu5Gc(a2-3)Gal(b1-4)GlcNAc(b1-3)Gal(b1-4)GlcNAc
Outline: as §1

B1: GS13686A-pdi-553-26-553 (Parabacteroides distasonis) (protein)
chain: NENPDKPTDDVNYNMNEPRLASTLRGGLIIEGNVEQRLKPLQIDFYSQMTVDGGGWGTKNYIQDDEWNNLVWEEYLKQIASINIVIRSLTEKDKDAYANTIAFARIWRVYVHTLAADKFGPMPFPAYEIVEANPPYKSLKDIYDEYFRELDAAINGFNDSAQPIFSDAGIDLIYKNDVSKWKRFANSLRLRLAVRLTEVDQEKCIAEANAAISSPAGLISDKADNAYMPPKADGSWGQDYNYTMFQITWSGPICMSKSVEKLVTNIGGVAWPQGVVNQTSGVAVSSVHPEKVDPRAPKIFQPGIENGDWKGLVYGPKAEEANTGIYQSKQCAELGFIIKDGYPYKSRPYDLFLSEEVHFLKAELYARGFIAGDAKSEYEAGVRASFATWGVTSEVDDYLTSTEKNEAGTSARYDDQQGAGNTALEKIITQKYIAGIPDLAQEGWNDKRRLNLPRLDVAVYRDQAVYNNNDKDILKSANFIKRMRYPTKESLINATEYEKGKSMLGGKGDIVSTPLWWDKNSNYCTSSK
glycan array binding signal (z-score) [1]: 0.425 | glycan array binding signal (z-score) (Gal6S(b1-3)GlcNAc): 22.6 | glycan array binding signal (z-score) (Gal6S(b1-4)GlcNAc6S): -0.176 | glycan array binding signal (z-score) (GalNAc(b1-4)Gal(b1-4)Glc): 0.208 | glycan array binding signal (z-score) [2]: 0.492 | glycan array binding signal (z-score) [3]: -0.24 | glycan array binding signal (z-score) (GlcNAc(b1-4)GlcNAc): -0.294 | glycan array binding signal (z-score) [4]: -0.023 | glycan array binding signal (z-score) [5]: -0.073 | glycan array binding signal (z-score) (Man(a1-2)Man(a1-3)Man): -0.226 | glycan array binding signal (z-score) (Man(a1-6)Man): 0.458 | glycan array binding signal (z-score) (MurNAc(b1-4)GlcNAc): -0.226 | glycan array binding signal (z-score) [6]: -0.071 | glycan array binding signal (z-score) [7]: -0.099 | glycan array binding signal (z-score) [8]: -0.307 | glycan array binding signal (z-score) [9]: 3.88 | glycan array binding signal (z-score) [10]: -0.153 | glycan array binding signal (z-score) [11]: -0.086 | glycan array binding signal (z-score) [12]: 1.01 | glycan array binding signal (z-score) [13]: 0.051 | glycan array binding signal (z-score) [14]: -0.389 | glycan array binding signal (z-score) (Neu5Ac(a2-6)Gal): -0.025 | glycan array binding signal (z-score) [15]: 2 | glycan array binding signal (z-score) [16]: 0.341 | glycan array binding signal (z-score) [17]: 0.391 | glycan array binding signal (z-score) [18]: 0.126 | glycan array binding signal (z-score) [19]: 0.009 | glycan array binding signal (z-score) [20]: -0.323
